Laboratory results published in PubChem BioAssay (NCI).
This is part of a sample that, as a whole, favours compounds with a hit. Of some 83,000 tested, about 20% had one in any assay.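 The endpoint reported here, percent growth, reads 100 for growth as untreated, 0 for no net growth and -100 for all cells dead.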 Values without a mark were called inactive. The source made the active and inactive calls. Rule for the calls: active = growth percent below 10; inactive = the rest.

How the values were obtained:
Experiment in all cases: NCI-60 one-dose screen, 48 h (100 = growth as untreated, 0 = no growth, -100 = all killed)
Conditions in all cases: 10 µM unless noted
[1] = tested on: HCT-15 colon
[2] = tested on: HT29 colon
[3] = tested on: SNB-75 CNS
[4] = tested on: SNB-19 CNS
[5] = tested on: U251 CNS
[6] = tested on: PC-3 prostate
[7] = tested on: SK-MEL-5 melanoma
[8] = tested on: UACC-62 melanoma
[9] = tested on: SK-MEL-28 melanoma
[10] = tested on: LOX IMVI melanoma

Compound | growth [1] | growth [2] | growth [3] | growth [4] | growth [5] | growth [6] | growth [7] | growth [8] | growth [9] | growth [10]
Clc1ccc2c(NCCCN3CCN(c4nc(-n5ccnc5)nc5ccccc45)CC3)ccnc2c1 | -64.6% (active) | -16.2% (active) | 100% | 99.5% | 97.2% | 78.4% | -94.8% (active) | 93.4% | -86.9% (active) | 
C=C1c2c(C)nn(-c3ccc(NC(C)=O)cc3)c2N(C)C23CC1C1(C)c4c(C)nn(-c5ccc(NC(C)=O)cc5)c4N(C)C(C)(CC12)C3 (configuration not stated) | 11% | 31.1% | 99% | 43.6% | 33.3% | 22.7% | 19.1% | 37% | 46.9% | 
CCCCNC(=O)c1cc(NCc2cc(O)ccc2O)ccc1O | 84.6% | 80.8% | 66.6% | 106% | 98.6% | 74.4% | 98.4% | 93.8% | 105% | 
CSc1nc(N)c(CNC(C)c2ccccc2)c(=O)n1C (configuration not stated) | 104% | 105% | 93.4% | 98.9% | 95% | 101% | 113% | 98.8% | 109% | 92.3%
CNC(=O)NCC1OC(n2cnc3c(NC(=O)Nc4ccccc4)ncnc32)C2OC(C)(C)OC12 (configuration not stated) | 97.5% | 98.5% | 59.7% | 85.3% | 94.1% | 71% | 86.2% | 91.5% | 91.7% | 
COc1cc2c(O)n(CCCn3ccnc3)c3c4cnc5cccc(c(=O)c3c2cc1OC)c54 | 95.2% | 33.8% | 52% | 33.8% | 14% | 28.2% | 24.9% | 15% | 79.6% | 3.76% (active)
CC(=O)C(C(C)=O)c1nc2sc3cc(Cl)ccc3n2c(=N)c1C#N | 94.2% | 92.4% | 41.2% | 78.8% | 82.3% | 65.2% | 74.6% | 61.6% | 103% | 
O=C(/C=C/C12c3ccccc3C(c3ccccc31)C1C(=O)N(c3ccccc3)C(=O)C12)c1ccc(Cl)cc1 (configuration not stated) | -0.519% (active) | 8.4% (active) | 72.1% | 39.4% | 19.8% | 22.3% | -55.2% (active) | 5.42% (active) | 4.17% (active) | -81.1% (active)
CCCn1nc(-c2ccccc2)c2c(-c3ccccc3)onc2c1=O | 61.8% | 43.1% | 53% | 77.2% | 72.9% | 73% | 79.7% | 53.8% | 95.5% | 
O=C(NCc1cn(Cc2cccc(Oc3ccccc3)c2)nn1)c1cccnc1NCc1ccc(Cl)cc1 | 21.7% | 9.24% (active) | 11% | 41.3% | 21.2% | 10% | 11.3% | 27.8% | 29.5% | 
CCc1nc2ccccc2[nH]1 | 108% | 108% | 91.1% | 98.3% | 106% | 101% | 110% | 98.9% | 105% | 
CN(C)c1ccc(/C=N/NC(=O)COc2cc(=O)n(C)c3ccccc23)cc1 | 104% | 108% | 76.8% | 88.4% | 104% | 101% | 101% | 88.5% | 109% | 99.8%
CC(=[N-])N1CCC[C@@H](Nc2c3ccccc3nc3ccccc23)C1.[Cl][Pt].[NH-]CCC[NH-] | 48.2% | 1.38% (active) | 3.22% (active) | 53.3% | 44.3% | 70.6% | -84.4% (active) | -63.3% (active) | 2.14% (active) | 27.9%
CN(C)c1ccc2cc(-c3ccc(Cl)c(Cl)c3)c(N)nc2c1 | 32.1% | 2.59% (active) | 63.3% | 63.6% | 31.1% | 27.6% | -58.8% (active) | 57.2% | 47.4% | 20.6%
O=C(O)c1ccccc1C(=O)Nc1ccc(Cl)cc1 | 98.5% | 104% | 95.8% | 102% | 89.9% | 96.6% | 93.9% | 48.8% | 96.7% | 63.8%
COc1cc2c(cc1OC)-c1ccc3cc4c(cc3c1N(CCCN1CCCCC1)C2)OCO4 | 47.5% | 25.4% | 51.3% | 42.6% | 42.1% | 29.3% | 44.9% | 59.2% | 80.4% | 
NC(=S)N/N=C/C(=O)O | 93.7% | 80% | 99.2% | 108% | 102% | 70% | 103% | 106% | 111% | 
COc1ccc(-c2nc3ccccn3c2/C=C/C(=O)c2cc(OC)c(OC)c(OC)c2)cc1 | 50.4% | 45.2% | 44.3% | 72.4% | 36% | 56.2% | 26.9% | 45.2% | 41.1% | 44.2%
Clc1cnc(Nc2ccc(OCCN3CCCC3)cc2)nc1NCc1ccco1 | 6.01% (active) | 11.3% | -3.83% (active) | 38.6% | 19.6% | 28.7% | 46.1% | 46.5% | 51.7% | 
COc1ccc(N(C)c2nc(Cl)nc3cnn(C)c23)cc1 | 9.08% (active) | -9.42% (active) | 18.7% | 29.7% | 17.8% | 16.2% | -25.2% (active) | 32% | 58.2% | 18.7%
COc1cc(C(=O)Nc2cc(O)c(CC=C(C)C)c(O)c2)cc2c1O[C@]1(C)CC[C@@H](O)C(C)(C)[C@H]1C2 | 13.3% | 1.4% (active) | 17.9% | 53.4% | 16.3% | 18.2% | -23.5% (active) | 8.82% (active) | 30% | -12% (active)

Compound | growth [1] | growth [2] | growth [3] | growth [4] | growth [5] | growth [6] | growth [7] | growth [8] | growth [9] | growth [10]
N#C/C(=C\c1ccc2c(c1)OCO2)n1nnc2ccccc21 | 9% (active) | 11.5% | -49.7% (active) | 19.8% | 13% | 12.5% | 20.4% | 20% | 25.8% | -11% (active)
O=C1Nc2ccccc2/C1=N/N=C/c1c[nH]c2ccccc12 | 72.2% | 80.8% | 45.5% | 88.1% | 73.6% | 81.5% | 76.8% | 38.4% | 96.3% | 
C#C[C@]1(O)CC[C@H]2[C@@H]3CC=C4c5sc(N=C(N)N)nc5CC[C@]4(C)[C@H]3CC[C@@]21C | -60.8% (active) | -0.997% (active) | -60.5% (active) | 18.9% | -14.9% (active) | 0.258% (active) | -94.9% (active) | -51.7% (active) | -68.8% (active) | 
C[C@]12CCC(=O)C[C@H]1CC[C@@H]1[C@@H]2CC[C@@]2(C)[C@H]1CC[C@]2(O)C(=O)CO | 104% | 99.4% | 94.4% | 108% | 121% | 102% | 104% | 102% | 108% | 
C=C1c2c(C)nn(-c3ccc(O)cc3)c2N(C)C23C[C@@H]1C1(C)c4c(C)nn(-c5ccc(O)cc5)c4N(C)C(C)(C[C@H]12)C3 (some centres not stated) | 11.1% | 17.5% | 64.2% | 48.7% | 33% | 12.8% | 11.4% | 32.7% | 42.6% | 
O=C1CSC(c2ccccc2)N1c1ccccc1 (configuration not stated) | 98.9% | 116% | 99.5% | 99.1% | 102% | 91.4% | 98.1% | 103% | 106% | 
COc1ccc(/C=C(\C#N)n2nnc3cc(F)c(F)cc32)c(OC)c1OC | 43.7% | 64.5% | 82% | 82.9% | 73.9% | 57.9% | 60.5% | 58.6% | 77.3% | 
O=C1NN(C(=O)c2ccc(O)cc2)C(c2ccccc2)=N/C1=C\c1cn(-c2ccccc2)nc1-c1ccccc1 | 103% | 95.1% | 77.4% | 92.5% | 96.2% | 104% | 98.7% | 92.9% | 101% | 
Clc1ccc(/C=N\N=c2\scc(-c3ccc(Cl)cc3)n2/N=C/c2ccc(Cl)cc2)cc1 | 111% | 76.5% | 91.6% | 90% | 97.6% | 102% | 106% | 98.7% | 106% | 109%
Cn1ccc(Cc2cnc(N)s2)n1 | 104% | 97.5% | 93.3% | 98.9% | 97.5% | 98.8% | 101% | 100% | 106% | 
Cc1cc(C)on1 | 105% | 107% | 101% | 102% | 98.9% | 89.9% | 99.6% | 110% | 101% | 102%
COC(=O)c1ccc(CSc2nnc(-c3ccncc3)o2)cc1 | 108% | 109% | 81.9% | 110% | 104% | 87.5% | 112% | 97.5% | 107% | 
O=C(Oc1ccc([N+](=O)[O-])cc1)c1ccc(CBr)cc1 | 76.9% | 92.3% | 89.2% | 91.5% | 82.4% | 87% | 95.2% | 82.2% | 104% | 
COc1cc2oc(-c3cccc(C(=O)Nc4ccc(C)cc4)c3)cc(=O)c2c(OC)c1OC | 17.6% | 11.2% | 45.5% | 67.9% | 42.1% | 45% | -60.3% (active) | -33.8% (active) | 7.12% (active) | 
CO/C(=C1/NC(=O)C(Cc2ccc(O)c(Br)c2)N(C)C(=O)C(C)NC(=O)CCC/C=C(\C)CCC(C)OC1=O)c1ccccc1 (configuration not stated) | 3.37% (active) | 5.97% (active) | -94.2% (active) | -4.37% (active) | -36.8% (active) | -9.06% (active) | -67.6% (active) | 9.3% (active) | -25.8% (active) | 
Cl.Fc1c[c-]c(-c2ccccn2)c(F)c1.[Pt].c1ccc([PH+](c2ccccc2)c2ccccc2[PH+](c2ccccc2)c2ccccc2)cc1 | -83.8% (active) | -63.3% (active) | -98.3% (active) | -94.9% (active) | -87.8% (active) | -86.6% (active) | -97.2% (active) | -85.6% (active) | -94.5% (active) | -92.6% (active)
Fc1ccc(Nc2nc(Nc3ccc(-c4nc5ccccc5[nH]4)cc3)c3cn[nH]c3n2)cc1 | -41.2% (active) | -8.84% (active) | 83.3% | 87.6% | 33.5% | 76.6% | 78.8% |  | 51.7% | -64.6% (active)
Nc1c(C(=O)c2ccccc2)nnc2ncnn12 | 111% | 100% | 96.9% | 105% | 95.8% | 97.9% | 98.6% | 99.7% | 133% | 
CCn1nc(C#Cc2c(C)ccc3c(Nc4ccc(Cl)cc4)nccc23)c2c(N)ncnc21 | 23.3% | 2.98% (active) | -8.46% (active) | 9% (active) | 26% | 18.9% | -43.9% (active) | -4.21% (active) | 0.371% (active) | 
CCN(CC)CC(=O)Nc1cccc(C(=O)OC(C)C)c1 | 93.9% | 81.5% | 107% | 106% | 100% | 80.8% | 107% |  | 102% | 96.2%
CCN(CCO)CC(=O)c1cc(Cl)cc(Cl)c1Cl | 101% | 81.8% | 95.3% | 105% | 101% | 84% | 105% |  | 111% | 99.6%
